Laboratory results reported in the supplement of paper PMC10646978.
± gives the standard deviation.

Experiments:
Conditions in all cases: modulator concentration 10 µM
[1] = tested on: RAW-Dual (murine macrophage reporter line); experiment: NF-kB reporter (SEAP) activity fold change vs agonist alone; higher = enhanced NF-kB activity
In short: (§1)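 In 384-well plates holding 50 000 RAW-Dual murine macrophage reporter cells per well, compound at 10 μM final was pre-incubated for 1 hour at 37 °C, after which a PRR agonist was added overnight. Supernatant SEAP read with QUANTI-Blue at 620 nm absorbance reported NF-κB, and Lucia luciferase read with QUANTI-Luc luminescence reported IRF. Fold change values come from dividing each reporter signal by the mean of agonist-only control wells on the same plate, averaged over replicate plates with propagated errors.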

[2] = tested on: RAW-Dual (murine macrophage reporter line); experiment: IRF reporter (Lucia luciferase) activity fold change vs agonist alone; higher = enhanced IRF activity
In short: as §1

[3] = tested on: RAW-Dual (murine macrophage reporter line); experiment: viability score (confluency relative to resting cells, overnight) (fraction); higher = more viable, active = viable (0.7 or more)
In short: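 A compound met the cutoff when both of two confluency masks exceeded 70% of resting cells. Those masks were made with IncuCyte software from IncuCyte images of RAW-Dual macrophages treated overnight at 10 μM final. This is the basis of the viability score, which is confluency relative to resting cells.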

[4] = agonist: CpG ODN 1826 0.5 ug/mL

| Structure (SMILES) | NF-kB reporter [1, 4] | NF-kB reporter ([1]; agonist: LPS 0.1 ug/mL) | NF-kB reporter ([1]; agonist: MPLA […]) | IRF reporter ([2]; agonist: 3'3'-cGAMP 10 ug/mL) | IRF reporter ([2]; agonist: LPS 0.1 ug/mL) | IRF reporter ([2]; agonist: MPLA […]) | viability score [3] |
| --- | --- | --- | --- | --- | --- | --- | --- |
| CCC(C(=O)Nc1cc(Cl)cc(Cl)c1)c1ccccc1 (centres undefined) | 0.851 ± 0.05 | 1.16 ± 0.098 | 1.11 ± 0.045 | 1.09 ± 0.083 | 1.11 ± 0.062 | 0.97 ± 0.12 | 0.991 (active) |
| CNc1nc(Nc2ccc(C)c(C)c2)c2nccnc2n1 | 0.992 ± 0.063 | 1.03 ± 0.092 | 1.09 ± 0.09 | 0.992 ± 0.069 | 1.01 ± 0.19 | 1.22 ± 0.42 | 0.929 (active) |
| CN1CCN(CCC=C2c3ccccc3Sc3ccc(S(=O)(=O)N(C)C)cc32)CC1 | 0.935 ± 0.071 | 1.04 ± 0.12 | 1.01 ± 0.051 | 0.856 ± 0.057 | 0.978 ± 0.078 | 0.872 ± 0.076 | 0.991 (active) |
| CC(=O)N=C1NC(=O)C(=Cc2ccc(C)o2)S1 | 0.92 ± 0.088 | 0.847 ± 0.067 | 0.965 ± 0.026 | 0.817 ± 0.065 | 0.895 ± 0.082 | 0.823 ± 0.083 | 0.995 (active) |
| S=C(NCCN1CCOCC1)Nc1ccc(Cl)cc1 | 1 ± 0.23 | 0.966 ± 0.1 | 0.886 ± 0.12 | 0.71 ± 0.019 | 1.22 ± 0.16 | 1.13 ± 0.12 | 0.986 (active) |
| Cc1cc(C)n2nc(C(=O)NN=Cc3ccc(N(C)C)cc3)nc2n1 | 1.1 ± 0.069 | 1.09 ± 0.067 | 0.934 ± 0.084 | 0.996 ± 0.033 | 1.37 ± 0.11 | 1.3 ± 0.25 | 1.01 (active) |
| CCOc1cc(CC(=O)N[C@@H](CC(C)C)c2ccccc2N2CCCCC2)ccc1C(=O)O | 1.24 ± 0.23 | 1.11 ± 0.23 | 0.956 ± 0.055 | 0.897 ± 0.039 | 1.22 ± 0.32 | 1.26 ± 0.18 | 0.683 (inactive) |
| CCCCOC(=O)C1=C(C)NC2=C(C(=O)CCC2)C1c1cccc(C(F)(F)F)c1 (centres undefined) | 0.981 ± 0.1 | 1.01 ± 0.057 | 0.939 ± 0.058 | 0.993 ± 0.025 | 1.56 ± 0.28 | 1.15 ± 0.17 | 1.01 (active) |
| CCOc1ccc(C(=O)NCc2cccnc2)cc1Br | 1.23 ± 0.07 | 1.06 ± 0.14 | 1.04 ± 0.036 | 0.911 ± 0.058 | 0.934 ± 0.14 | 1.08 ± 0.26 | 0.999 (active) |
| O=C(NCc1nc(C2CCCCC2)cs1)c1ccc(F)cc1 | 0.898 ± 0.05 | 1.16 ± 0.11 | 0.918 ± 0.047 | 1.03 ± 0.063 | 1.26 ± 0.094 | 1.1 ± 0.09 | 0.931 (active) |
| CCCC(CCC)C(=O)O | 1.05 ± 0.099 | 1.01 ± 0.16 | 0.99 ± 0.045 | 0.957 ± 0.079 | 0.965 ± 0.032 | 0.897 ± 0.094 | 0.992 (active) |
| CCOC(=O)C1=C(CC)OC(N)=C(C#N)C1c1cccc(Oc2ccc(Cl)cc2)c1 (centres undefined) | 0.746 ± 0.058 | 0.662 ± 0.05 | 0.769 ± 0.073 | 0.281 ± 0.0095 | 1.13 ± 0.18 | 1.12 ± 0.2 | 0.972 (active) |
| N#CC1=C(NC(=S)NC(=O)c2ccccc2)c2ccccc2CC12CCCCC2 | 0.818 ± 0.096 | 0.577 ± 0.12 | 1.08 ± 0.085 | 1.76 ± 0.18 | 1.41 ± 0.098 | 1.73 ± 0.18 | 0.877 (active) |
| COc1ccccc1N1C(=O)C(=Cc2ccc3c(c2)OCO3)SC1=S | 0.99 ± 0.16 | 1.05 ± 0.17 | 0.945 ± 0.14 | 0.951 ± 0.046 | 1.2 ± 0.24 | 1.22 ± 0.36 | 0.999 (active) |
| C=C1C(=O)O[C@@H]2[C@H]3O[C@]3(C)CC/C=C(\C)CC[C@@H]12 [Prestw-550] | 0.314 ± 0.019 | 0.312 ± 0.036 | 0.108 ± 0.0071 | 0.0909 ± 0.0037 | 0.0437 ± 0.0043 | 0.0367 ± 0.005 | 0.495 (inactive) |
| COc1cccc2c1C(=O)c1c(O)c3c(c(O)c1C2=O)C[C@@](O)(C(=O)CO)C[C@@H]3O[C@H]1C[C@H](N)[C@H](O)[C@H](C)O1 [Prestw-438] | 0.123 ± 0.007 | 0.0747 ± 0.019 | 0.112 ± 0.0071 | 0.03 ± 0.0031 | 0.0425 ± 0.0034 | 0.0335 ± 0.0064 | 0.114 (inactive) |
| O=C(NCC#CCOc1cccc(C(F)(F)F)c1)Nc1c(F)cccc1F | 0.921 ± 0.077 | 1.13 ± 0.12 | 0.922 ± 0.045 | 0.994 ± 0.051 | 1.07 ± 0.17 | 1.15 ± 0.39 | 1.01 (active) |
| COc1cc(O)c(C(=O)Nc2nc(C(=O)NCCN(C(C)C)C(C)C)cs2)cc1OC | 1.25 ± 0.33 | 1.01 ± 0.073 | 1.13 ± 0.087 | 0.997 ± 0.038 | 0.907 ± 0.1 | 0.973 ± 0.18 | 0.994 (active) |
| O=C1[C@H](CC[C@H](O)c2ccc(F)cc2)[C@@H](c2ccc(O)cc2)N1c1ccc(F)cc1 | 1.11 ± 0.11 | 1.05 ± 0.051 | 1.29 ± 0.12 | 0.927 ± 0.063 | 0.98 ± 0.084 | 1.21 ± 0.11 | 0.97 (active) |
| CCOC(=O)CNS(=O)(=O)c1ccc([N+](=O)[O-])cc1 | 1.09 ± 0.093 | 1.05 ± 0.11 | 1.04 ± 0.061 | 0.997 ± 0.13 | 1.05 ± 0.044 | 1.09 ± 0.087 | 0.998 (active) |
| CCc1cccc(C)c1NC(=O)C(C)(C)CC | 0.948 ± 0.18 | 0.846 ± 0.12 | 0.911 ± 0.09 | 1.03 ± 0.041 | 0.988 ± 0.097 | 0.975 ± 0.1 | 0.995 (active) |
| CN(C)c1ccc(C=C2C(=O)C(=O)c3ccccc32)cc1Br | 0.989 ± 0.098 | 0.947 ± 0.15 | 0.999 ± 0.036 | 1.02 ± 0.21 | 1 ± 0.043 | 1 ± 0.16 | 1 (active) |
| COc1ccc([N+](=O)[O-])cc1NC(=O)c1ccccc1SC | 0.656 ± 0.079 | 0.705 ± 0.14 | 0.88 ± 0.086 | 0.945 ± 0.031 | 1.03 ± 0.23 | 1.17 ± 0.33 | 0.987 (active) |
| Cc1ccc(-n2nnc3c(=O)n(CC(=O)N4CC(C)OC(C)C4)cnc32)cc1Cl (centres undefined) | 1.12 ± 0.096 | 1.09 ± 0.089 | 0.885 ± 0.047 | 1.09 ± 0.057 | 1.14 ± 0.079 | 1.14 ± 0.34 | 0.976 (active) |
| O=C(CCCn1c(=O)[nH]c2ccc(Br)cc2c1=O)NCC1CCCO1 (centres undefined) | 0.965 ± 0.081 | 1.05 ± 0.099 | 0.931 ± 0.043 | 0.957 ± 0.057 | 1.04 ± 0.063 | 0.94 ± 0.25 | 1.02 (active) |
| O=C(NN=Cc1ccc(O)c(O)c1)c1cc2ccccc2cc1O | 0.35 ± 0.03 | 0.729 ± 0.075 | 0.589 ± 0.038 | 0.229 ± 0.017 | 0.909 ± 0.072 | 0.794 ± 0.18 | 0.997 (active) |
| Cc1ccc(C)c(Cc2cc([N+](=O)[O-])ccc2C)c1 | 0.287 ± 0.023 | 0.436 ± 0.081 | 0.726 ± 0.026 | 1.28 ± 0.081 | 1.01 ± 0.084 | 1.57 ± 0.28 | 0.996 (active) |
